PubChem BioAssay
For part of these data: Results with a measured potency or affinity are listed apart. Active and inactive are the calls of the source.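 The calls were made as follows, unless noted: active = primary screen activator hit with a dose response curve and TRPC4 channel activation at any tested dose; inactive = no activation, no dose response, or not a primary hit.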

Experiments:
[1] = system: TRPC4 beta (transient receptor potential cation channel C4), mouse; experiment: activators of mouse TRPC4 channel, confirmation, cell-based, Fluo4 calcium, HEK293 TRPC4beta/mu-opioid, duplicates, 10 µM (AID 2426;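 active = fluorescence ratio normalized to control raised more than 50% in primary screen plus both repeat runs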); settings: Fluo4 calcium fluorescence, at 10 µM; hits give high values
[2] = system: transient receptor potential cation channel C4 beta (TRPC4), mouse; experiment: activators of mouse TRPC4 channel, confirmation, cell-based, second round, Fluo4, HEK293 TRPC4beta/mu-opioid, 1 µM (AID 2461;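 active = primary screen active and over 50% activation in each of two duplicate runs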); settings: Fluo4 calcium fluorescence, at 1 µM; hits give high values
[3] = system: TRPC4 (transient receptor potential cation channel C4 beta), mouse; experiment: positive allosteric modulators of mouse TRPC4, confirmation, cell-based, second round, Fluo-4, HEK293 TRPC4beta/mu-opioid, 1 µM (AID 2554;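 active = primary screen hit whose fluorescence ratio, in both repeats, exceeds the weak agonist control mean by 3 SD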); settings: DAMGO EC20, Fluo-4 calcium flux, at 1 µM; hits give high values
[4] = system: TRPC4 beta (transient receptor potential cation channel C4), mouse; experiment: positive allosteric modulators of mouse TRPC4, confirmation, cell-based, Fluo-4, HEK293 TRPC4beta/mu-opioid (AID 2555;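 active = primary screen hit whose calcium fluorescence ratio, in both repeats, exceeds the weak agonist control mean by 3 SD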); settings: DAMGO EC20, Fluo-4 calcium flux, at 10 µM; hits give high values
[5] = target: Short transient receptor potential channel 4 (Mus musculus) (UniProt Q9QUQ5); experiment: inhibitors of mouse TRPC4 channel, confirmation, cell-based, Fluo4, HEK293 TRPC4beta/mu-opioid (AID 2636;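 active = calcium signal cut by more than 3 SD below the full-agonist control yet still positive, in both repeats and the earlier primary screen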); settings: DAMGO, Fluo4 calcium flux, at 10 µM; hits give high values
Short transient receptor potential channel 4 (Mus musculus), sequence (Q9QUQ5 whole entry, looked up): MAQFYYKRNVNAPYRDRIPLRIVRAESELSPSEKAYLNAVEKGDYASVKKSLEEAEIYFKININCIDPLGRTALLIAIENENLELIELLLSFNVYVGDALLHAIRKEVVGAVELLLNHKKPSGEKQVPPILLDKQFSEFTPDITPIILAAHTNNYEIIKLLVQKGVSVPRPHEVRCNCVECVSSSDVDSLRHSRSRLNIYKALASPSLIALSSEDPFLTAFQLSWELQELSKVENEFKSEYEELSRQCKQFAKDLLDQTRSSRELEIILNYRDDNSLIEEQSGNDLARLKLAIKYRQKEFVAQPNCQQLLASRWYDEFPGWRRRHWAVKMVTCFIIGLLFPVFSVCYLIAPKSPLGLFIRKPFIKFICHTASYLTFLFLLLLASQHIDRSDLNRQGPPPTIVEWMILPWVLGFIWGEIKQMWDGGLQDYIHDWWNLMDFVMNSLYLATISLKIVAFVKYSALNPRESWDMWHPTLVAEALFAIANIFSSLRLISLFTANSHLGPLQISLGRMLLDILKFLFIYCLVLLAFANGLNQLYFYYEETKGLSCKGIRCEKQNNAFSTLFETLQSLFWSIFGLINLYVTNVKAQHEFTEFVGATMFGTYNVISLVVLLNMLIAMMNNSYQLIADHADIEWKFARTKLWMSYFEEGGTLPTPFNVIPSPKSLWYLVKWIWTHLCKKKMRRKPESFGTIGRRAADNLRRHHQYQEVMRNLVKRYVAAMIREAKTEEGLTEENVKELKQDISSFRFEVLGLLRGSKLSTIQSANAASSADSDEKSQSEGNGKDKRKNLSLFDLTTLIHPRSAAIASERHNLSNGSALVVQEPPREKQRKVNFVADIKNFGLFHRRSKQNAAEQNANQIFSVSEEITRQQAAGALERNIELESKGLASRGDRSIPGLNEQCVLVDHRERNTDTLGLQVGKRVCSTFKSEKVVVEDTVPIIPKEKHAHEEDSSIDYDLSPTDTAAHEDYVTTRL

[6] = target: Short transient receptor potential channel 4 (Mus musculus) (UniProt Q9QUQ5); experiment: inhibitors of mouse TRPC4 channel, confirmation, cell-based, second round, Fluo4, HEK293 TRPC4beta/mu-opioid, 1 µM (AID 2637;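 active = calcium signal ratio cut to more than 3 SD under the fully stimulated control mean yet still positive, in both repeats and the primary screen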); settings: Fluo4 calcium flux, DAMGO, at 1 µM; hits give high values
[7] = target: Short transient receptor potential channel 4 (Mus musculus) (UniProt Q9QUQ5); experiment: mouse TRPC4 channel activators, dose response, cell-based, HEK293 TRPC4/mu-opioid, Fluo-4 calcium (AID 434937)
[8] = target: Short transient receptor potential channel 4 (Mus musculus) (UniProt Q9QUQ5); experiment: TRPC4 positive allosteric modulators, dose response, cell-based, HEK293 TRPC4/mu-opioid, Fluo-4 calcium, EC20 DAMGO (AID 434941;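 active = earlier screen potentiator hit that boosts the TRPC4 ion channel at some dose, with a dose response; inactive = no potentiation, no dose response, or not a prior hit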;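 also: calcium entry triggered by an EC20 dose of DAMGO at the co-expressed mu-opioid receptor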)
[9] = target: Short transient receptor potential channel 4 (Mus musculus) (UniProt Q9QUQ5); experiment: mouse TRPC4 channel inhibitors, dose response, cell-based, HEK293 TRPC4/mu-opioid, Fluo-4 calcium (AID 434942;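 active = primary screen inhibitor hit that blocks the TRPC4 channel at some tested dose, yielding a dose curve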)
[10] = target: Short transient receptor potential channel 6 (Mus musculus) (UniProt Q61143); experiment: inhibition of mouse TRPC6 channel, confirmation, selectivity assay for TRPC4 inhibitor project, cell-based, HEK293, membrane potential dye, duplicate (AID 434948;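 active = active in primary screen and both duplicates, each dropping signal beyond three positive-control SD with fluorescence still positive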); settings: HEK293 TRPC6, membrane potential dye fluorescence, at 10 µM, stimulated with maximal-effect acetylcholine; hits give high values
Short transient receptor potential channel 6 (Mus musculus), sequence (Q61143 whole entry, looked up): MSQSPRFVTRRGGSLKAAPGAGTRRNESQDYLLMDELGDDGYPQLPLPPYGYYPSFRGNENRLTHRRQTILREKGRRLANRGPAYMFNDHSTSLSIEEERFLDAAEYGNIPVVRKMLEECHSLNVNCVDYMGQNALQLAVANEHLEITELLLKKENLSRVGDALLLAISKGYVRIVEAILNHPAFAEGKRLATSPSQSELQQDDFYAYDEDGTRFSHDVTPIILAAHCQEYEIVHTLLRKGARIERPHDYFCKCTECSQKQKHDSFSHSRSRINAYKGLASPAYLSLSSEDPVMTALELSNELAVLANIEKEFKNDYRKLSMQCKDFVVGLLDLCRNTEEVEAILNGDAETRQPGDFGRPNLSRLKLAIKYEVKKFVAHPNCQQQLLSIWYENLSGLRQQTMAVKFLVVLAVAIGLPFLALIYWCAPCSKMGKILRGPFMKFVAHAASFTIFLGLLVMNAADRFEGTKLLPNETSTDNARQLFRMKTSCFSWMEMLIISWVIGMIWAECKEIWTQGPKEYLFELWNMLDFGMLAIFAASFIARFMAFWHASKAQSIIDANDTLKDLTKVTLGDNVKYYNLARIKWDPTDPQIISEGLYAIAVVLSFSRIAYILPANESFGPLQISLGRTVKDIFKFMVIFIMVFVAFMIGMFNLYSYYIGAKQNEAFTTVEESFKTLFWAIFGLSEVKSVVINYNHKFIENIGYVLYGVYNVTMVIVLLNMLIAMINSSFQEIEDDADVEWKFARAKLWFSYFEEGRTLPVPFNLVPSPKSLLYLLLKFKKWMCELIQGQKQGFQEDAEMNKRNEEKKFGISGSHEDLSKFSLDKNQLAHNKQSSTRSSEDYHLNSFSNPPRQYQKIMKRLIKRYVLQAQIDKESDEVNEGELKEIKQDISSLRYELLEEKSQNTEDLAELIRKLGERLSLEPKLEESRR

[11] = target: Short transient receptor potential channel 6 (Mus musculus) (UniProt Q61143); experiment: activation of mouse TRPC6 channel, confirmation, selectivity assay for TRPC4 activator project, cell-based, HEK293, membrane potential dye, duplicate (AID 434950;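 active = membrane potential signal rise above negative control mean plus 3 SD in both duplicates, also active in the earlier TRPC4 screen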); settings: HEK293 TRPC6, membrane potential fluorescence, at 10 µM; hits give high values
[12] = target: Short transient receptor potential channel 6 (Mus musculus) (UniProt Q61143); experiment: TRPC6 potentiation by TRPC4 potentiator hits, confirmation, selectivity assay for TRPC4 potentiator project, HEK293 cells, membrane potential dye, duplicate (AID 434952;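 active = compound raising the membrane signal above positive-control mean plus 3 SD in both repeats, and a primary screen hit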); settings: HEK293 TRPC6, membrane potential dye fluorescence, at 10 µM, maximal acetylcholine added after compound; hits give high values
[13] = target: Short transient receptor potential channel 4 (Mus musculus) (UniProt Q9QUQ5); experiment: calcium flux activators in TRPC4/5HT1a cells, counter-screen for TRPC4 activator project, cell-based, second counter screen, HEK293 TRPC4/5HT1a, Fluo-4 (AID 434977;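 active = calcium signal rise above buffer-control mean plus 5 SD in both duplicates, and also a hit in the primary screen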); settings: Fluo-4 calcium flux, at 10 µM; hits give high values
[14] = calcium flux inhibitors in TRPC4/5HT1a cells, confirmation, counter-screen for TRPC4 inhibitor project, cell-based, second counter screen, HEK293 TRPC4/5HT1a, Fluo-4 (AID 434978;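 active = primary screen active whose calcium signal fell more than 3 SD beyond the full-serotonin control mean in both duplicate plates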;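 also: serotonin given first at submaximal then at maximal dose after compound preincubation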); settings: Fluo-4 calcium flux, at 10 µM, serotonin added to trigger calcium flux; hits give high values
[15] = system: TRPC4 (mouse), co-expressed with 5HT1a in HEK293; experiment: calcium flux potentiators in TRPC4/5HT1a cells, confirmation, counter-screen for TRPC4 potentiator project, cell-based, second counter screen, HEK293 TRPC4/5HT1a, Fluo-4 (AID 434979;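 active = signal rise over 3 SD above mean of control wells given weak agonist, in both repeats and first screen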); settings: Fluo-4 calcium flux, at 10 µM, serotonin added at its EC20 dose; hits give high values
[16] = calcium flux activation in mu-opioid HEK293 cells, confirmation, counter-screen for TRPC4 activator project, cell-based, HEK293 mu-opioid receptor line (AID 449723;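 active = hit in primary screen, with calcium signal over 5 SD above buffer well mean in both duplicates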;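 also: counter screen cells carry the mu-opioid receptor alone and lack TRPC4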); settings: Fluo-4 calcium fluorescence, at 10 µM; hits give high values
[17] = calcium flux enhancement in mu-opioid HEK293 cells, confirmation, counter-screen for TRPC4 allosteric potentiator project, cell-based, HEK293 mu-opioid receptor line (AID 449724;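 active = calcium signal rise more than 3 SD above the low-dose agonist control mean, in both duplicate plates and the primary screen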); settings: Fluo-4 calcium flux, at 10 µM, compound added before EC20 DAMGO stimulus; hits give high values
[18] = thallium flux activation in parental CHO cells, counter-screen for KCNQ1 potentiator project (AID 493006;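 active = duplicate-averaged activation above buffer control mean plus 5 SD of those controls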;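 also: fluorescence ratio of max minus min over baseline after K+ and Tl+ depolarization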); settings: parental CHO-K1 cells, FluxOR thallium flux, at 10 µM; hits give high values
[19] = target: Potassium voltage-gated channel subfamily KQT member 1 (Homo sapiens) (UniProt P51787); experiment: KCNQ1 potassium channel potentiators, confirmation, FluxOR thallium flux, CHO cells, duplicates (AID 493007;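 active = potentiation averaged over duplicate wells exceeding buffer-only control mean by more than 3 SD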;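 also: 0% = buffer-only wells and 100% = R-L3 activator control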); settings: KCNQ1 cell line, FluxOR thallium flux fluorescence, at 10 µM; hits give high values, % of reference activator effect, buffer zero
Potassium voltage-gated channel subfamily KQT member 1 (Homo sapiens), sequence (P51787 whole entry, looked up): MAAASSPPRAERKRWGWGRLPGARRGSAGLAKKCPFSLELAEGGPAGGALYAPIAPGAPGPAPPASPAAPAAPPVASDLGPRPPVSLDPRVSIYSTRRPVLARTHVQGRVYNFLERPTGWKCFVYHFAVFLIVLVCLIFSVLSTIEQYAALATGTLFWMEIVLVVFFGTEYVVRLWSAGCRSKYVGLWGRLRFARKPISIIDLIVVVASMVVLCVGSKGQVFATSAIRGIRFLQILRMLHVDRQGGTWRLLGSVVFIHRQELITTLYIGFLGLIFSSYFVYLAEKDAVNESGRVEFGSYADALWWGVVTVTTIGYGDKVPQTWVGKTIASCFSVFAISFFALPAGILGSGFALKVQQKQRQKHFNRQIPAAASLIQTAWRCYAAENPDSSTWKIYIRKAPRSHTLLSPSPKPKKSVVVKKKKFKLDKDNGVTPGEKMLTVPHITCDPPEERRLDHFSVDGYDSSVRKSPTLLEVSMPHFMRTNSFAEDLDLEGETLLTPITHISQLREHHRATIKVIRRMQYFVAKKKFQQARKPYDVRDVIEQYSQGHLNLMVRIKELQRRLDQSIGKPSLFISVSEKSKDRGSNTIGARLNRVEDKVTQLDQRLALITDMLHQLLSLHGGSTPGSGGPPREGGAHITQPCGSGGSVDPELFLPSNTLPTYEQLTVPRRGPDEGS

[20] = target: Potassium voltage-gated channel subfamily KQT member 2 (Rattus norvegicus) (UniProt O88943); experiment: rat KCNQ2 channel potentiation, selectivity assay for KCNQ1 potentiator project, KCNQ2-CHO-K1 cells (AID 493009;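 active = mean duplicate potentiation above the buffer control mean plus 5 SD of buffer wells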;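 also: assay conditions were tuned for KCNQ1 rather than KCNQ2 modulators; signal is max minus min fluorescence divided by baseline after thallium stimulus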); settings: FluxOR thallium flux fluorescence, at 10 µM; hits give high values, scaled: buffer 0, activator control 100
Potassium voltage-gated channel subfamily KQT member 2 (Rattus norvegicus), sequence (O88943 whole entry, looked up): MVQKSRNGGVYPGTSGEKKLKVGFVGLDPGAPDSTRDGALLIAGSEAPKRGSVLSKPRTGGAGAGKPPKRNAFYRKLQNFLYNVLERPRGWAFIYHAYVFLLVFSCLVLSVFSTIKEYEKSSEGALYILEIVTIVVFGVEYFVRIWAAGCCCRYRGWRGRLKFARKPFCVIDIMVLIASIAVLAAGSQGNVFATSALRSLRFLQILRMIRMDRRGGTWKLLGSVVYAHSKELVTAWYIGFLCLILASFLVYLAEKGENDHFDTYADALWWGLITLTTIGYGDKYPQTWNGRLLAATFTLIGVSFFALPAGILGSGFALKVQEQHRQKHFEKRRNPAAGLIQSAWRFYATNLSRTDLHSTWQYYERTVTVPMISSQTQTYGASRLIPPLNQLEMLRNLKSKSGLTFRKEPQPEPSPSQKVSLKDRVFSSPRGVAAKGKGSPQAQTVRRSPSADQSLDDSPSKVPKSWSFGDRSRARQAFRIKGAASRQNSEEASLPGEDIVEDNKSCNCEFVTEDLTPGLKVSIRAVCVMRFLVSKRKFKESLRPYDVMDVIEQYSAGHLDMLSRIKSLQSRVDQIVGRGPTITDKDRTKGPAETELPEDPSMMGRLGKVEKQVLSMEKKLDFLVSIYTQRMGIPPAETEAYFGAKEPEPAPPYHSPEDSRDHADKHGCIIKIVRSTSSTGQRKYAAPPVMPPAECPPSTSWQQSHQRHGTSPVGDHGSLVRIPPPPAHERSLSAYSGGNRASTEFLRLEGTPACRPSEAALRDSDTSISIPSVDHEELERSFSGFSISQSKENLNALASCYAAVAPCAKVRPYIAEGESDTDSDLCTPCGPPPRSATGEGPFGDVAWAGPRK

Cc1ccc(S(=O)(=O)N2CCN(c3cc4c(cc3[N+](=O)[O-])n(C)c(=O)n4C)CC2)cc1
inactive: outcome [1] | outcome [2] | outcome [3] | outcome [4] | outcome [5] | outcome [6] | outcome [7] | outcome [8] | outcome [9] | outcome [10] | outcome [11] | outcome [12] | outcome [13] | outcome [14] | outcome [16] | outcome [17]
active: potentiation [15] 10.6%

Cc1ccccc1-c1n[nH]c(=S)n1Cc1ccccc1
inactive: outcome [1] | outcome [2] | outcome [3] | outcome [4] | outcome [5] | outcome [6] | outcome [7] | outcome [8] | outcome [9] | outcome [10] | outcome [11] | outcome [12] | outcome [13] | outcome [14] | outcome [15] | outcome [16] | outcome [17]

CN(C)CCOc1ccc2ccccc2c1
inactive: outcome [1] | outcome [2] | outcome [5] | outcome [6] | outcome [7] | outcome [8] | outcome [9] | outcome [10] | outcome [11] | outcome [12] | outcome [13] | outcome [14] | outcome [16] | outcome [17]
active: potentiation [3] 8% | potentiation [4] 14% | potentiation [15] 19.8%

COc1ccc(/C=N/Nc2nc3ccccc3s2)cc1O
active: potentiation [15] 26%
inactive: outcome [1] | outcome [2] | outcome [3] | outcome [4] | outcome [5] | outcome [6] | outcome [7] | outcome [8] | outcome [9] | outcome [10] | outcome [11] | outcome [12] | outcome [13] | outcome [14] | outcome [16] | outcome [17]

CCN(CC)CCOC(=O)c1cccc(Br)c1
active: potentiation [3] 14% | potentiation [4] 12% | potentiation [15] 8.39%
inactive: outcome [1] | outcome [2] | outcome [5] | outcome [6] | outcome [7] | outcome [8] | outcome [9] | outcome [10] | outcome [11] | outcome [12] | outcome [13] | outcome [14] | outcome [16] | outcome [17]

CSc1nnc(Cc2sc(-c3ccccc3)nc2-c2ccccc2)o1
inactive: outcome [1] | outcome [2] | outcome [3] | outcome [4] | outcome [5] | outcome [6] | outcome [7] | outcome [8] | outcome [9] | outcome [10] | outcome [11] | outcome [12] | outcome [13] | outcome [14] | outcome [16] | outcome [17]
active: potentiation [15] 23.3%

CC(C(=O)c1ccc(Br)cc1)[n+]1cccc(NC(=O)c2ccccc2)c1 (stereo not drawn)
inactive: outcome [1] | outcome [2] | outcome [3] | outcome [4] | outcome [5] | outcome [6] | outcome [7] | outcome [8] | outcome [9] | outcome [10] | outcome [11] | outcome [12] | outcome [13] | outcome [14] | outcome [15] | outcome [16] | outcome [17]

Cn1c(=O)cc(OCCCC(=O)NCCCN2CCN(Cc3ccccc3)CC2)c2ccccc21
inactive: outcome [1] | outcome [2] | outcome [5] | outcome [6] | outcome [7] | outcome [8] | outcome [9] | outcome [10] | outcome [11] | outcome [12] | outcome [13] | outcome [14] | outcome [16] | outcome [17]
active: potentiation [3] 19% | potentiation [4] 19% | potentiation [15] 21%

N#Cc1ccc(-c2ccccc2)nc1SCCN1CCOCC1
inactive: outcome [1] | outcome [2] | outcome [3] | outcome [4] | outcome [5] | outcome [6] | outcome [7] | outcome [8] | outcome [9] | outcome [10] | outcome [11] | outcome [12] | outcome [13] | outcome [14] | outcome [16] | outcome [17]
active: potentiation [15] 17.3%

Cc1cc(OCCN2CCCCC2)nc2ccccc12
inactive: outcome [1] | outcome [2] | outcome [3] | outcome [4] | outcome [5] | outcome [6] | outcome [7] | outcome [8] | outcome [9] | outcome [10] | outcome [11] | outcome [12] | outcome [13] | outcome [14] | outcome [16] | outcome [17]
active: potentiation [15] 13.7%

CCOc1ccccc1NC(=O)CN(c1ccc(OC)cc1)S(=O)(=O)c1c(C)[nH]c(=O)[nH]c1=O
active: potentiation [15] 16.4%
inactive: outcome [1] | outcome [2] | outcome [3] | outcome [4] | outcome [5] | outcome [6] | outcome [7] | outcome [8] | outcome [9] | outcome [10] | outcome [11] | outcome [12] | outcome [13] | outcome [14] | outcome [16] | outcome [17]

CCN1CCN(c2nc(C)c3c(n2)CC(C)CC3=O)CC1 (stereo not drawn)
active: potentiation [15] 8.12%
inactive: outcome [1] | outcome [2] | outcome [3] | outcome [4] | outcome [5] | outcome [6] | outcome [7] | outcome [8] | outcome [9] | outcome [10] | outcome [11] | outcome [12] | outcome [13] | outcome [14] | outcome [16] | outcome [17]

O=C(Nc1ccc(F)cc1)Nc1cc(S(=O)(=O)N2CCOCC2)ccc1N1CCCC1
active: potentiation [4] 53% | potentiation [15] 33%
inactive: outcome [1] | outcome [2] | outcome [3] | outcome [5] | outcome [6] | outcome [7] | outcome [8] | outcome [9] | outcome [10] | outcome [11] | outcome [12] | outcome [13] | outcome [14] | outcome [16] | outcome [17]

COc1cc(C2(c3ccc(O)c(OC)c3)C(=O)Nc3c(C)cc(Br)cc32)ccc1O
inactive: outcome [1] | outcome [2] | outcome [3] | outcome [5] | outcome [6] | outcome [7] | outcome [8] | outcome [9] | outcome [10] | outcome [11] | outcome [12] | outcome [13] | outcome [14] | outcome [16] | outcome [17] | outcome [20]
active: potentiation [4] 22% | potentiation [15] 71.7% | activation [18] 168% | potentiation [19] 36.5%

CCc1c(C)nc2ccc(Br)cc2c1SCCC#N
inactive: outcome [1] | outcome [2] | outcome [3] | outcome [4] | outcome [5] | outcome [6] | outcome [7] | outcome [8] | outcome [9] | outcome [10] | outcome [11] | outcome [12] | outcome [13] | outcome [14] | outcome [15] | outcome [16] | outcome [17]
